Sampled rows, rich in hits. Any-hit rate of the full collection: about 6.8%.
MCF10A rereplic – induces DNA re-replication in MCF 10a normal breast cells. MCF 10A DNA re-replication, Hoechst nuclear intensity, 48 h. Potency, µM (series often up to 46.1 µM), for inactives: top-dose activity, positive = re-replication, usual class: activators. 2.9% of 350,000 active; also: % of control where 0% means no effect; nearly all actives have a fitted effect of over 50% in size
KB-3-1 cytotox – KB-3-1 parental cell cytotoxicity | Potency, µM (series often up to 46.1 µM), hits mostly cytotoxic | KB-3-1 viability, CellTiter-Glo ATP luminescence, 72 h | AID 1347075 | 1.4% of 400,000 active; also: % is scaled to controls: 0 for no effect and ±100 for the full control effect; nearly all actives have a fitted effect of over 60% in size
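Parental KB-3-1 viability, qHTS format: 72 h compound exposure, 37 °C; CellTiter-Glo; media-only wells and DMSO plates as controls; concentration-effect fits on corrected data.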
PINK1 expr mod – PINK1 expression modulation. PINK1 immunofluorescence, high-content cytometry, 24 h. 0.2% of 410,000 active. Potency, µM (top dose mostly 76.6 µM), without a hit: at the highest dose activation (PINK1 increase), usual class: activators; active = well fitted activation curve with a large enough effect; inconclusive = small, poorly fitted or top-dose-only effect; cell line not stated here; also: % of control where 0% means no effect; nearly all actives have a fitted effect of over 65% in size
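Stable cell line treated 24 h with compounds at 5 concentrations (CCCP controls), then fixed and immunostained for PINK1 plus nuclear and cell stains; PINK1 immunofluorescence quantified by laser-scanning microplate cytometry.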
PTAP TSG101 blk – blocks PTAP/TSG101 interaction to inhibit HIV-1 budding; 340,000 tested, under 10 active; Fluorescence polarization, FITC-PTAP peptide / Tsg101 binding; Potency, µM (doses to about 115 µM), for the others: top-dose activity change, negative = inhibition, most hits filed as inhibitors; active = well fitted inhibition curve with a large enough effect in the main read-out, with a control signal flat, not every such curve was filed as active; inconclusive = small, poorly fitted or top-dose-only effect, or effect the other way, or a change in a side signal; inactive = no such curve, though single readings can be large or run the other way; also: % of control where 0% means no effect
Target sequence (Q99816 whole entry, looked up): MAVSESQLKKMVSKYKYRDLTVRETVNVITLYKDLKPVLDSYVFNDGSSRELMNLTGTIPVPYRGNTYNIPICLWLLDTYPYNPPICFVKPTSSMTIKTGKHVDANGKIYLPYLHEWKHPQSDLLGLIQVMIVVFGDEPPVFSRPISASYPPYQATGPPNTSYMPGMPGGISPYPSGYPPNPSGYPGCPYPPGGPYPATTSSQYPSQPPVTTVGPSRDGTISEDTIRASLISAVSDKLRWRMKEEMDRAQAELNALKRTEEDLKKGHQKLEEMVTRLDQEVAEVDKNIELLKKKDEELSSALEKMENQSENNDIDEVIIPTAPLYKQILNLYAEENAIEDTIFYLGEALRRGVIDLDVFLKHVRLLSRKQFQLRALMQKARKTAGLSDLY
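Steps: Tsg101 binding domain dispensed (10 uM final), compounds pinned in DMSO, FITC-labeled PTAP-motif peptide added (50 nM final); after 20 min binding at room temperature, polarization measured.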
SW480 rereplic – induces DNA re-replication in SW480 colon adenocarcinoma cells; SW480 DNA re-replication, Hoechst DNA content imaging, 48 h; Potency, µM (series often up to 46.1 µM), for inactives: at the top dose re-replication activation, actives largely listed as activators; 1.8% of 340,000 active; AID 624297; also: % of control where 0% means no effect; nearly all actives have a fitted effect of over 55% in size
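First, 250 cells per well were seeded. Next, compound or vehicle (23 nL) was pinned in, plates sat 48 hr at 37 C. Finally Hoechst was added for 40 min before fluorescence scanning.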
KB-V1 MDR tox – KB-V1 MDR subline cytotoxicity | KB-V1 MDR cells viability, CellTiter-Glo, 72 h | Potency, µM (doses to about 46.1 µM), hits mostly cytotoxic | 3.4% of 400,000 active; also: % is scaled to controls: 0 for no effect and ±100 for the full control effect; nearly all actives have a fitted effect of over 60% in size
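Compound-treated KB-V1 multidrug-resistant cells, 72 h, 37 degrees C; viability by CellTiter-Glo. Fitted qHTS curves give the values.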
* = called active by the depositor; i = inactive; ? = inconclusive; nt = no result shown; [ ] = remark or other dose. Unless noted, calls follow the shape of the dose curve; as a rule, active = well fitted curve in the direction sought with a large enough effect; inconclusive = small, poorly fitted or top-dose-only effect, or another doubt; inactive = no such curve, though single readings can be large; an effect the other way counts as inactive or inconclusive. Potency is read from the fitted curve at half-maximal effect.

SMILES	MCF10A rereplic	KB-3-1 cytotox	PINK1 expr mod	PTAP TSG101 blk	SW480 rereplic	KB-V1 MDR tox
COc1cc(C(=O)N/N=C/c2ccc(OC(=O)N3CCOCC3)cc2)cc(OC)c1OC	6.5µM*	i	9%	-1%	21µM*	?
COc1cccc(-n2c(/C=C/c3ccc(O)c(O)c3)nc3ccccc3c2=O)c1	18µM*	i	2%	2%	10µM*	?
COC(=O)c1ccccc1C(=O)c1ccc(OCCN2CCCCC2)cc1	?	nt	nt	nt	-6%	nt
C(#CCN1CCOCC1)COC/C=C/c1ccccc1	1%	i	1%	-2%	77%	21µM*
CC(C)(C)OC(=O)N1CC(O)CC1C(=O)OCC(=O)c1ccc(-c2ccccc2)cc1 (stereo not drawn)	?	i	1%	-2%	3%	?
COc1ccc(/C=C/C=C2C(=O)NC(=S)NC2=O)cc1	5.8µM*	?	0%	5%	16µM*	?
CN(C)c1ccc(C(=O)N/N=C/C23CC[C@@H](O)CC2(O)CC[C@@H]2[C@@H]3CCC3(C)C(C4=CC(=O)OC4)CCC23O)cc1 (stereo partly drawn)	?	6.5µM*	-1%	-4%	11%	?
CCN1/C(=C\C=C\C2=[N+](CC)c3ccccc3C2(C)C)C(C)(C)c2ccccc21	?	?	-2%	?	?	21µM*
CN1CCN(S(=O)(=O)c2ccc(C3CCCCC3)cc2)CC1	14%	i	1%	3%	8%	i
C=CCn1c(O)c(N=Nc2c(C)n(C)n(-c3ccccc3)c2=O)c(=O)[nH]c1=S	9%	?	0%	0%	?	3.3µM*
O=C(O)C1=CC2c3ccccc3C1c1ccccc12	-5%	i	-1%	-1%	?	i
O=c1cccc2n1CC1CC2CN2CCCCC12 (stereo not drawn)	nt	nt	0%	nt	nt	nt
COC(=O)C1=C(c2ccc(F)cc2OCc2ccccc2)C[C@@H]2CC[C@H]1N2C(=O)NCc1cccc(C(F)(F)F)c1	3.3µM*	?	3%	nt	1%	?
COC1=C(C)C(=O)C2=C(C1=O)C(CO)N1C(C#N)C3CC4C(C1C2N1CCOC41)N3C (stereo not drawn)	-2%	?	-6%	-5%	?	0.58µM*
Cc1cccc(C(=O)NC2CC3CCCC(C2)N3Cc2ccccc2)c1 (stereo not drawn)	-14%	i	-1%	-1%	?	i
O=C(O)c1cccc2c1NC(C(=O)O)C1CC(Sc3ccccc3[N+](=O)[O-])C(Cl)C21 (stereo not drawn)	0%	i	2%	-4%	-3%	i
O=C(Nc1ccccc1C(F)(F)F)c1cccn(Cc2ccccc2)c1=O	nt	i	7%	nt	nt	i
COC(=O)C1=C(c2ccc(OCc3ccccc3)cc2)C[C@@H]2CC[C@H]1N2C(=O)NCCc1ccc(F)cc1	nt	?	0%	nt	nt	16µM*
Cn1ccc(NC(=O)CCl)n1	14%	i	1%	-2%	20%	i
O=C1CN=C(c2cccs2)c2c(sc3c2CCCC3)N1	13µM*	?	3%[38.3 µM]	-3%	21µM*	?
CC1(C)S[C@@H]2[C@H](N)C(=O)N2C1C(=O)O (stereo partly drawn)	9%[20.6 µM]	nt	nt	nt	-2%[20.6 µM]	nt
CC(C)(C)c1ccc(C(=O)Nc2ccc(Cl)cc2C(=O)c2ccccc2)cc1	nt	nt	1%	nt	nt	nt
CCCCCCC[n+]1ccc(-c2cc[n+](CCCCCCC)cc2)cc1	19%	?	-1%	-1%	?	i
COc1cc(-c2ccc(=O)[nH]n2)ccc1OC(F)F	?	0.46µM*	0%	-6%	-3%	0.052µM*
c1cc(CN2CCC3(CCNCC3)CC2)ccn1	nt	nt	-1%	nt	nt	nt
CC1C2Cc3ccc(O)cc3[C@]1(C)CCN2CCc1ccccc1 (stereo partly drawn)	-22%	i	2%	-10%	-13%	?
COc1ccccc1N1CCN(Cc2ccccc2Cl)CC1	?	i	-22%[38.3 µM]	-6%	1%	21µM*
O=C(CC1CCCCC1)N1CCC(c2nc(-c3ccc(S(=O)(=O)N4CCCC4)cc3)no2)CC1	?	i	-2%[38.3 µM]	3%	?	15µM*
C=CCn1c(=O)c(C=Nc2cccc([N+](=O)[O-])c2)c(O)n(CCCC)c1=O	10%	i	0%	-2%	-8%	i

Screens: PubChem, National Center for Advancing Translational Sciences (NCATS)
